Laboratory results reported in PubChem BioAssay (NCATS).
Results filed as inconclusive are left out. Where a call stands in place of a potency, no number is given. Active and inactive are the calls of the source. The call rests on the fitted dose curve; in most records, active means well fitted cell-killing curve with a large enough effect; inconclusive means small, poorly fitted or top-dose-only effect; inactive means flat fitted curve, though single readings scatter.
Potency means the concentration at half of the fitted maximal effect.

Assay: Cell Viability - LYMP2-016 (AID 984); further: nearly all actives have a fitted effect of over 55% in size
Details: LYMP2-016 lymphoblastoid cell viability, qHTS; series mostly up to 92.2 µM
Text: NIH Chemical Genomics Center [NCGC]
NIH Molecular Libraries Screening Centers Network [MLSCN]
National Institutes of Environmental Health Sciences [NIEHS]
National Toxicology Program [NTP]
We have developed a 1536-well cell-based assay for quantitative high throughput screening (qHTS) against a number of cell lines to determine in vitro cytotoxicity of small molecules. This particular assay uses a human lymphoblastoid cell line (LYMP2-016) purchased from Coriell Institute for Medical Research.
NCGC Assay Protocol Summary:
The CellTiter-Glo luminescent cell viability assay (Promega) is a homogeneous method to measure the number of viable cells in culture. The end point readout of this assay is based on quantitation of intracellular ATP, an indicator of metabolic activity, using the luciferase reaction. Luciferase catalyzes the oxidation of beetle Luciferin to oxyluciferin and light in the presence of ATP. The luminescent signal is proportional to amount of ATP present.
Using the CellTiter-Glo luminescent cell viability assay, the amount of cellular ATP was measured in the lymphoblastoid cell line with complete culture medium following compound treatment for 24 hours. The assay was performed in opaque white Kalypsys 1536-well plates. In the screen, tetraoctylammonium bromide was used as positive control. Library compounds were measured for their ability to cause acute toxicity in the cell line, as reflected by a decrease in intracellular ATP levels, in a concentration-dependent manner. […] AC50 values were determined from concentration-response data modeled with the standard Hill equation.
qHTS protocol for CellTiter Glo lymphoblastoid cellular assay
[Step] [Parameter] [Value] [Description]
1. Reagent; 5 uL; 2500 lymphoblastoid cells/well
2. Time; 5 hr; 37 C incubation
4. Controls; 23 nL; Tetraoctylammonium bromide 6.4pM to 92 uM
5. Time; 24 hr; 37 C incubation
6. Reagent; 5 uL; CellTiter Glo reagent
7. Time; 30 min; Room Temperature
8. Detection; Luminescence; Viewlux plate reader
Keywords: cell viability, cytotoxicity, lymphoblastoid cell line, luminescence, NTPHTS, NTPHTS_NCGC, NIEHS, DSSTox, MLSMR, MLSCN, NIH Roadmap, qHTS, NCGC
For `C=CC(=O)NCNC(=O)C=C`, the Potency was “inactive”.
For `OCCCBr`, the Potency was “inactive”.
For `Nc1ccc(Sc2ccc(N)cc2)cc1`, the Potency was “inactive”.
In the case of `C1CCC(NC2CCCCC2)CC1`, the Potency is reported as “inactive”.
With `CC(=O)[O][Hg][c]1ccccc1` the Potency was 1000 nM (active).
In the case of `COc1ccc(C(c2ccc(OC)cc2)C(Cl)(Cl)Cl)cc1`, the Potency is reported as “inactive”.
With `O=[N+]([O-])c1cc([N+](=O)[O-])c2ccccc2c1` the Potency was “inactive”.
With `O=S(=O)(c1ccc(Cl)cc1)c1ccc(Cl)cc1` the Potency was “inactive”.
In the case of `O=C(O)COc1ccccc1`, the Potency is reported as “inactive”.
In the case of `O=C(O)C(Cl)Cl`, the Potency is reported as “inactive”.
With `CN(C)[C@@H]1C(=O)C(C(N)=O)=C(O)[C@@]2(O)C(=O)C3=C(O)c4c(O)cccc4[C@@](C)(O)[C@H]3[C@H](O)[C@@H]12` the Potency was “inactive”.
With `O=[N+]([O-])c1c(Cl)c(Cl)cc(Cl)c1Cl` the Potency was “inactive”.
In the case of `CCOP(=O)(NC(C)C)Oc1ccc(SC)c(C)c1` (stereo unspecified), the Potency is reported as “inactive”.
In the case of `Cc1cc(O)ccc1Cl`, the Potency is reported as “inactive”.
For `CCCCC(CC)COC(=O)c1ccccc1C(=O)OCC(CC)CCCC` (stereo unspecified), the Potency was “inactive”.
With `Nc1ccc(Cl)cc1N` the Potency was “inactive”.
In the case of `CCCCOC(=O)c1ccccc1C(=O)OCc1ccccc1`, the Potency is reported as “inactive”.
With `CCOCCOC(C)=O` the Potency was “inactive”.
For `c1cc2ccc3cccc4ccc(c1)c2c34`, the Potency was “inactive”.
For `CCCCCCCCc1ccc(O)cc1`, the Potency was “inactive”.
In the case of `Nc1ccc([N+](=O)[O-])cc1`, the Potency is reported as “inactive”.
In the case of `Nc1ccc(Cl)cc1`, the Potency is reported as “inactive”.
For `CN(C)NC(=O)CCC(=O)O`, the Potency was “inactive”.
With `CC(C)(O)C(=O)Nc1ccc([N+](=O)[O-])c(C(F)(F)F)c1` the Potency was “inactive”.
With `O=[N+]([O-])c1c2ccccc2cc2ccccc12` the Potency was “inactive”.
With `COC(C)(C)CCCC(C)C/C=C/C(C)=C/C(=O)OC(C)C` (stereo unspecified) the Potency was “inactive”.
